The values below come from PubChem BioAssay (NCATS).

What all share (experiment): Primary qHTS to identify gynecologic anti-cancer compounds using libraries of approved drugs and bioactive compounds (AID 1345084); further: nearly all actives have a fitted effect of over 55% in size
The test system of one test is C33A. Conditions: Gynecologic cancer cell panel viability, ATPlite luminescence, 48 h; series mostly up to 57.5 µM. In short, it runs like this: (§1)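 Measured: luminescence after ATPlite addition (15 min, RT). Exposure: 48 h, 37 C, 5% CO2.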
On the technique in general: Cellular ATP, detected with luciferase, serves as a proxy for viable cell number.

In the next test the test system is CAOV3. Conditions: Gynecologic cancer cell panel viability, ATPlite luminescence, 48 h; series mostly up to 57.5 µM. In short, it runs like this:
as §1

The next test has as its system CASKI. The note with it: Gynecologic cancer cell panel viability, ATPlite luminescence, 48 h; series mostly up to 57.5 µM. In short, it runs like this:
as §1

The subject of another test is Es-2. The note with it: Gynecologic cancer cell panel viability, ATPlite luminescence, 48 h; series mostly up to 57.5 µM. In a few lines: as §1
In a further test the test system is HeLa. The note with it: Gynecologic cancer cell panel viability, ATPlite luminescence, 48 h; series mostly up to 57.5 µM. In a few lines:
as §1

The next test concerns Hek293T. The note with it: Gynecologic cancer cell panel viability, ATPlite luminescence, 48 h, control line for the selectivity index; series mostly up to 57.5 µM. In a few lines:
as §1

A further test relates to JEG-3. The note with it: Gynecologic cancer cell panel viability, ATPlite luminescence, 48 h; series mostly up to 57.5 µM. In a few lines: as §1
The next test concerns OV90. The note with it: Gynecologic cancer cell panel viability, ATPlite luminescence, 48 h; series mostly up to 57.5 µM. In short, it runs like this: as §1
For another test, the system named is PA-1. The note with it: Gynecologic cancer cell panel viability, ATPlite luminescence, 48 h; series mostly up to 57.5 µM. In a few lines:
as §1

Another test concerns SKOV3. Conditions: Gynecologic cancer cell panel viability, ATPlite luminescence, 48 h; series mostly up to 57.5 µM. In a few lines: as §1
Another test relates to Tov-21-G. Conditions: Gynecologic cancer cell panel viability, ATPlite luminescence, 48 h; series mostly up to 57.5 µM. In a few lines: as §1
For the next test, the system named is Tov112D. The note with it: Gynecologic cancer cell panel viability, ATPlite luminescence, 48 h; series mostly up to 57.5 µM. In short, it runs like this:
as §1

The structures appear in SMILES notation. Records with an inconclusive call do not appear. Values without a mark were called inactive. Calls of active or inactive are those of the source. The call rests on the fitted dose curve; in most records, active means well fitted cell-killing curve with a large enough effect; inconclusive means small, poorly fitted or top-dose-only effect, or effect the other way; inactive means flat fitted curve, though single readings scatter.
On the % scale 0 is the no-effect control and ±100 the full control effect; potency means the concentration at half of the fitted maximal effect.

As for `C=C[C@H]1[C@H](O[C@@H]2O[C@H](CO)[C@@H](O)[C@H](O)[C@H]2O)OC=C(C(=O)OC)[C@H]1CCOC(=O)c1cc(O)c(O)c(O)c1`, the Potency entry in the test with C33A, in the test with CAOV3, with CASKI, in the test with Es-2, in the test with HeLa and with Hek293T was “inactive” each time. Besides, the Potency entry with JEG-3, with OV90, in the test on PA-1, in the test with SKOV3, in the test with Tov-21-G and in the test with Tov112D was “inactive” in each case.
`COc1cc(O)c2c(c1)C1=CC(O)C(O)CC1(C)OC2=O` (stereo not given): the Potency entry in the test with C33A, with CAOV3, in the test with CASKI, in the test with Es-2, in the test with HeLa and in the test on Hek293T was “inactive” throughout. For the same molecule, the Potency entry in the test on JEG-3, in the test with OV90, in the test with PA-1, with SKOV3, with Tov-21-G and in the test with Tov112D was “inactive” each time.
For `COc1cccc(C(=O)N2CCN(C(=O)COc3cccc(C)c3)CC2)c1OC`, the Potency entry in the test with C33A, with CAOV3, in the test on CASKI, with Es-2, in the test with HeLa and in the test on Hek293T was “inactive” throughout. Further, the Potency result in the test with JEG-3, with OV90, in the test on PA-1, in the test on SKOV3, with Tov-21-G and in the test on Tov112D was “inactive” throughout.
For `O=C(CCCCN1CCOCC1)Nc1ccc(-c2cccnc2)cc1`, the Potency result with C33A, in the test on CAOV3, with CASKI, in the test on Es-2, in the test on HeLa and with Hek293T was “inactive” throughout. In addition, the Potency entry in the test on JEG-3, in the test with OV90, with PA-1, with SKOV3, with Tov-21-G and in the test on Tov112D was “inactive” in each case.
In the case of `CC1(C)CC[C@]2(C(=O)O[C@@H]3O[C@H](CO[C@@H]4O[C@H](CO)[C@@H](O)[C@H](O)[C@H]4O[C@@H]4O[C@H](CO)[C@@H](O)[C@H](O)[C@H]4O)[C@@H](O)[C@H](O[C@@H]4O[C@H](CO)[C@@H](O)[C@H](O)[C@H]4O)[C@H]3O)CC[C@]3(C)C(=CCC4[C@@]5(C)CC[C@@H](O)[C@@](C)(C(=O)O[C@@H]6O[C@H](CO)[C@@H](O)[C@H](O)[C@H]6O)C5CC[C@]43C)[C@@H]2C1` (stereo not given in full), the activity change, negative = cytotoxicity in the test on C33A was -23% [at 6.55 µM]; in the test with CAOV3, 2.18% [at 6.55 µM]; in the test on CASKI, -2.18% [at 6.55 µM]; with Es-2, 0.72% [at 6.55 µM]; in the test with HeLa, 5.19% [at 6.55 µM]; with Hek293T it was 16.4% [at 6.55 µM]. Moreover, the activity change, negative = cytotoxicity in the test on JEG-3 is -0.894% [at 6.55 µM]; in the test with OV90 it was -0.699% [at 6.55 µM]; in the test on PA-1, 5.56% [at 6.55 µM]; in the test with SKOV3, -6.61% [at 6.55 µM]; in the test on Tov-21-G, -1.95% [at 6.55 µM]; with Tov112D, -1.22% [at 6.55 µM].
Take `C[C@@H]1CN(Cc2ccccc2)C[C@H]1c1nc2c(cnn2C2CCOCC2)c(=O)[nH]1`: the Potency result in the test with C33A, in the test on CAOV3, in the test with CASKI, in the test with Es-2, in the test on HeLa and in the test on Hek293T was “inactive” each time. The Potency entry in the test on JEG-3, in the test with OV90, in the test with PA-1, in the test with SKOV3, in the test on Tov-21-G and with Tov112D was “inactive” in each case.
As to `CC/C=C\[C@H](O)[C@H](O)C1=C(C)C(=O)[C@]2(O1)C(=O)N[C@@](OC)(C(=O)c1ccccc1)[C@@H]2O`, the Potency result in the test with C33A, with CAOV3, in the test with CASKI, in the test on Es-2, with HeLa and in the test on Hek293T was “inactive” in each case. Also, the Potency result in the test on JEG-3, in the test with OV90, in the test on PA-1, with SKOV3, in the test on Tov-21-G and in the test on Tov112D was “inactive” in each case.
Consider `C=C[C@H]1[C@H](O[C@@H]2O[C@H](CO)[C@@H](O)[C@H](O)[C@H]2O)OC=C(C(=O)OC)[C@H]1C/C=C(/C=O)[C@@H]1C(C(=O)OC)=CO[C@@H](O[C@@H]2O[C@H](CO)[C@@H](O)[C@H](O)[C@H]2O)[C@@H]1C=C`, for which the Potency entry in the test with C33A, in the test with CAOV3, with CASKI, with Es-2, with HeLa and in the test on Hek293T was “inactive” in each case. Besides, the Potency result in the test with JEG-3, with OV90, in the test on PA-1, in the test on SKOV3, in the test on Tov-21-G and in the test on Tov112D was “inactive” in each case.
Take `Cc1cc(C)cc(C(=O)NOCCCCCC(=O)NO)c1`: the Potency was 3.98 µM (active) in the test with C33A; 8.91 µM (active) in the test with CAOV3; 7.08 µM (active) in the test on CASKI; 3.16 µM (active) in the test with Es-2; 3.16 µM (active) with HeLa; 3.55 µM (active) in the test with Hek293T. In addition, the Potency in the test with JEG-3 was 3.16 µM (active); with OV90 it was 3.98 µM (active); with PA-1, 0.891 µM (active); with SKOV3 it was 3.16 µM (active); in the test on Tov-21-G, 8.91 µM (active); in the test with Tov112D it was 3.55 µM (active).
For `CC(CO)C1CCC2(C)CC3C(CO)CC(O)C3C(C)(O)C/C=C/12` (stereo not given), the Potency result with C33A, in the test with CAOV3, in the test with CASKI, in the test with Es-2, with HeLa and in the test on Hek293T was “inactive” in each case. In addition, the Potency entry in the test on JEG-3, in the test on OV90, with PA-1, in the test on SKOV3, with Tov-21-G and in the test with Tov112D was “inactive” in each case.
Consider `COC(=O)N(C)c1c(N)nc(-c2nn(Cc3ccccc3F)c3ncccc23)nc1N`, for which the Potency result in the test on C33A, in the test with CAOV3, in the test on CASKI, with Es-2, in the test on HeLa and in the test with Hek293T was “inactive” throughout. The Potency result with JEG-3, with OV90, in the test on PA-1, in the test on SKOV3, in the test on Tov-21-G and in the test with Tov112D was “inactive” in each case.
On to `Nc1ncnc2c1ncn2CCNCCCCCO`, for which the Potency result in the test with C33A, in the test on CAOV3, in the test with CASKI, with Es-2, in the test with HeLa and in the test with Hek293T was “inactive” throughout. The Potency result in the test with JEG-3, with OV90, in the test with PA-1, in the test on SKOV3, in the test on Tov-21-G and with Tov112D was “inactive” each time.
For `C=C(C(=O)O)C1CCC2(C)CCC(O)C(=C)C2C1` (stereo not given), the Potency entry in the test on C33A, with CAOV3, in the test with CASKI, in the test with Es-2, with HeLa and with Hek293T was “inactive” each time. In addition, the Potency result in the test on JEG-3, in the test with OV90, with PA-1, in the test with SKOV3, in the test with Tov-21-G and in the test with Tov112D was “inactive” each time.
In the case of `CCC(C)C(=O)O[C@H]1CCC=C2C=C[C@H](C)[C@H](CC[C@@H](O)C[C@@H](O)CC(=O)O)[C@H]21` (stereo not given in full), the Potency result in the test on C33A, in the test on CAOV3, with CASKI, with Es-2, in the test with HeLa and with Hek293T was “inactive” in each case. Moreover, the Potency result in the test with JEG-3, in the test on OV90, with PA-1, with SKOV3, in the test on Tov-21-G and with Tov112D was “inactive” in each case.
For `CC1(C)CCC[C@]2(C)[C@H]3CC(=O)O[C@]3(C)CC[C@@H]12`, the Potency result in the test with C33A, in the test on CAOV3, in the test with CASKI, in the test with Es-2, in the test with HeLa and in the test with Hek293T was “inactive” throughout. Besides, the Potency result with JEG-3, with OV90, with PA-1, in the test with SKOV3, in the test on Tov-21-G and with Tov112D was “inactive” throughout.
